Inconclusive results are not listed. Where a call stands in place of a potency, no number is given. Active and inactive are the calls of the source. Calls follow the shape of the dose curve; as a rule, active = well fitted inhibition curve with a large enough effect; inconclusive = small, poorly fitted or top-dose-only effect, or effect the other way; inactive = flat fitted curve, though single readings scatter.
Each molecule was assayed against Ubiquitin carboxyl-terminal hydrolase 2 (Homo sapiens) (UniProt O75604) (assay: Ub-rhodamine 110 based assay for inhibitors Ubiquitin-specific Protease USP2a). Settings: USP2a Ub-rhodamine110 cleavage, fluorescence; series mostly up to 38.3 µM.
Ubiquitin carboxyl-terminal hydrolase 2 (Homo sapiens), sequence (O75604 whole entry, looked up): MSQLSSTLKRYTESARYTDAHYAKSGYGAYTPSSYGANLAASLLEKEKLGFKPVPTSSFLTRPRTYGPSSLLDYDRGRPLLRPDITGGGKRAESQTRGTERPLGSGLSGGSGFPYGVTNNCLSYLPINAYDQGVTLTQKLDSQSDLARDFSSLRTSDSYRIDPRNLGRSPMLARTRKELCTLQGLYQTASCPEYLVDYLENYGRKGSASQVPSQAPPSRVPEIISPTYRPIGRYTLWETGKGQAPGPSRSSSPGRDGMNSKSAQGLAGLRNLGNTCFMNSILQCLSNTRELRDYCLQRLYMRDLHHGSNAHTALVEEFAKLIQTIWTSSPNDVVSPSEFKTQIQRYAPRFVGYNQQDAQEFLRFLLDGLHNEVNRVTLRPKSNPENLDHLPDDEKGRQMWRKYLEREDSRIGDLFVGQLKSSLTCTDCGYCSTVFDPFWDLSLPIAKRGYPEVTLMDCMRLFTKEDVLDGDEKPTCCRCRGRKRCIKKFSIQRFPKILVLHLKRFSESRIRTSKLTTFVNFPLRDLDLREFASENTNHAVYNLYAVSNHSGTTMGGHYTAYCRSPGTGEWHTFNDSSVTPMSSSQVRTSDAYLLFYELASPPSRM
Procedure, shortened: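 5 nM USP2a preincubated with compounds for 30 min at RT in 20 mM Tris-HCl pH 8.0, 2 mM CaCl2, 2 mM beta-mercaptoethanol, 0.05% CHAPS. Cleavage of 150 nM Ub-rhodamine 110 read kinetically (Ex 485/Em 531) for 7 min.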
With `Cc1ccc(CNC(=O)CCNS(=O)(=O)c2ccc(C)cc2)cc1` the Potency was “inactive”.
In the case of `O=C(CSc1nc2ccccc2s1)NCCCN1CCOCC1`, the Potency is reported as “inactive”.
With `C=CC#CC[N+]1(CC#Cc2ccccc2)CCOCC1` the Potency was “inactive”.
For `Cc1ccc(C(C)C)c(OCc2nn(CC(=O)c3ccc(OC(F)F)cc3)c3[n+]2CCCCC3)c1`, the Potency was “inactive”.
`CSc1ncccc1C(=O)OCC(=O)N1CCOCC1` was tested, and the Potency was “inactive”.
`O=C(N/N=C/c1cc(Cl)c(O)c(Cl)c1)c1cc2c(ccc3ccccc32)o1` was tested, and the Potency was 11.2 µM (active).
With `O=C1CC(Nc2ccc(N3CCOCC3)cc2)C(=O)N1c1cccc(C(F)(F)F)c1` (configuration not stated) the Potency was “inactive”.
`CCC(C)Cn1c(O)cc2nn(-c3nc4ccccc4s3)c(=O)c-2c1C` (configuration not stated) was tested, and the Potency was 10 µM (active).
In the case of `CC(=O)c1cccc(NC(=O)C(C)OC(=O)c2cc(=O)[nH]c3ccccc23)c1` (configuration not stated), the Potency is reported as “inactive”.
`O=S(=O)(c1ccccc1)N(CC1CO1)c1cc(Cl)ccc1Cl` (configuration not stated) was tested, and the Potency was “inactive”.
In the case of `O=C(CSc1ccc(Br)c2cccc(Cl)c12)Nc1ccc(S(=O)(=O)Nc2nccs2)cc1`, the Potency is reported as 3.55 µM (active).
With `COc1cc(C(O)P(=O)(OC(C)C)c2ccc(N(C)C)cc2)cc(OC)c1OC` (configuration not stated) the Potency was “inactive”.
With `Nn1c(Nc2ccccc2)nc2ccccc2c1=O` the Potency was “inactive”.
For `COCc1c(C(=O)OCC(=O)c2c(N)n(CC(C)C)c(=O)n(C)c2=O)oc2ccccc12`, the Potency was “inactive”.
`O=C(Cc1ccc(S(=O)(=O)N2CCOCC2)s1)Nc1nc2c(s1)CCCC2` was tested, and the Potency was 6.31 µM (active).
`Cc1cc(C)n2nc(S(=O)(=O)NCCc3ccccc3)nc2n1` was tested, and the Potency was “inactive”.
`COc1ccc2cc(CN(C(=O)Nc3ccccc3)C3CCCC3)c(=O)[nH]c2c1` was tested, and the Potency was “inactive”.

Reference: PubChem BioAssay AID493170 (National Center for Advancing Translational Sciences (NCATS), 2011)
Also: nearly all actives have a fitted effect of over 50% in size.
Potency is read from the fitted curve at half-maximal effect.
